# Laboratory results taken from PubChem BioAssay AID2216 (Broad Institute, 2009).
# Out of some 300,000 compounds screened, about 3,300 (1.1%) were called active. Inconclusive results (about 6%) are left out. This is one part of a sample in which actives are shown more often than they occur.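 Rule for the calls: active = more than half of the replicate wells show a fall in the fluorescence ratio signal beyond about 16% (limit read from the data, passing the limit was not always enough); inconclusive = exactly half of the replicate wells pass the set limit; inactive = fewer than half of replicates pass the limit.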
# System: Ran GTPase (GTP-bound) - importin-beta complex
# Assay: disruptors of Ran-importin-beta complex formation – biochemical, FRET, CFP-Ran, YFP-importin-beta, homogeneous, primary screen (AID 2216);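 note: 0% = DMSO wells and 100% = Ran loaded with GDP instead of GTP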
# Conditions: cell-free CFP-Ran/YFP-importin-beta FRET ratio; hits give high values; concentration not given here
row,SMILES,inhibition
1,C[C@@H]1O[C@@H](OC[C@H]2O[C@@H](Oc3c(-c4ccc(O)cc4)oc4cc(O)cc(O)c4c3=O)[C@H](O)[C@@H](O)[C@@H]2O)[C@H](O)[C@H](O)[C@H]1O,2.8% (inactive)
2,Cn1cccc1-c1nc2ccccc2n1C,3.82% (inactive)
3,CC(=O)Nc1ccc(Nc2c3ccccc3nc3ccccc23)cc1,52.8% (active)
4,Cc1cc2nc3c(=O)n(Cc4ccccc4)c(=O)[nH]c3nc2cc1N,-261% (inactive)
5,CCCCN(CCCC)CC(O)Cn1c2ccccc2c(=O)c2ccccc21 (configuration not stated),114% (active)
6,Cn1cnnc1SCc1nnc(-c2ccccc2Br)o1,2.51% (inactive)
7,O=C(Nc1cc2c3c(c1)CC(=O)N3CCC2)c1ccccc1F,0.312% (inactive)
8,COc1ccc(-c2csc3ncnc(N4CCN(S(=O)(=O)c5cccc(F)c5)CC4)c23)cc1,-3.81% (inactive)
9,Cc1onc(-c2ccccc2Cl)c1C(=O)N(Cc1ccc(N(C)C)cc1)C(C)C,-1.47% (inactive)
10,CCS(=O)(=O)c1ccc(-c2cccc(NC(=O)c3ccc(Br)o3)c2)nn1,2.1% (inactive)
11,CCOC(=O)N1CCN(CC(=O)Nc2cc(C)nn2-c2nc3ccccc3s2)CC1,-2.13% (inactive)
12,COc1cccc(NC(=O)CSc2nccn(-c3ccc4c(c3)OCCO4)c2=O)c1,-2.91% (inactive)
13,COc1ccccc1CCC(=O)OCC(=O)N1CCN(S(=O)(=O)c2ccc(C)cc2C)CC1,-0.0627% (inactive)
14,CCCCc1ccc(NC(=S)NCCCN2CCOCC2)cc1,1.19% (inactive)
15,COc1ccc(Cc2nnc(SCC(=O)N(c3ccccc3)C(C)C)n(N)c2=O)cc1,-2.45% (inactive)
16,COc1cccc(N2CC(NC(=O)c3ccc4ccccc4c3)CC2=O)c1 (configuration not stated),-1.06% (inactive)
17,O=S(=O)(NCCCc1ccccc1)c1ccc(Br)cc1,-1.87% (inactive)
18,COCc1cc(=O)n2[nH]c(C)c(-c3ccccc3)c2n1,1.2% (inactive)
19,CCN1CCc2nc(NC(=O)c3cc(F)c(F)cc3Cl)sc2C1,19.6% (active)
20,COc1ccc2c(CN3CCN(S(=O)(=O)c4cccs4)CC3)cc(=O)oc2c1,-2.73% (inactive)
21,COc1ccc(NC(=O)CN(C)C(=O)Cc2coc3cc(C)c(C)cc23)cc1,0.0585% (inactive)
22,Cc1ccc(-c2cc(=O)[nH]c(NCc3ccccc3)n2)cc1,4.99% (inactive)
23,Cc1cccn2c(=O)c3cc(C(=O)NC4CCCCC4)sc3nc12,2% (inactive)
24,COC(=O)Cc1cc(=O)oc2c(C)c(O)ccc12,60.4% (active)
25,Cn1c(SCC(=O)c2ccc(F)cc2)nnc1-c1ccccn1,8.68% (inactive)
26,O=C(Nc1ccccc1-c1ccccc1)c1cccs1,22.1% (active)
27,COc1ccc(CCn2c(=N)c(C(=O)NCc3ccco3)cc3c(=O)n4cccc(C)c4nc32)cc1,21.1% (active)
